A structure can be active in one record and inactive in another. Activity calls are given as the source filed them. Where a call stands in place of a potency, no number is given. Calls follow the shape of the dose curve; as a rule, active = well fitted activation curve with a large enough effect in the repeat runs; inconclusive = weak or mixed curves; inactive = flat fitted curve, though single readings scatter.
assay: Caspase-3/7 induction in CHO-K1 cells by small molecules, qHTS assay (AID 1346980); details: CHO-K1 caspase-3/7 induction, Caspase-Glo luminescence, 17 h; series mostly up to 92.4 µM; also: nearly all actives have a fitted effect of over 15% in size
Text: National Center for Advancing Translational Sciences [NCATS]
NIH Chemical Genomics Center [NCGC]
U.S. Environmental Protection Agency [EPA]
National Institutes of Environmental Health Sciences [NIEHS]
National Toxicology Program [NTP]
Apoptosis is a process of programmed cell death and plays a central role in the development of multicellular organisms. It is a highly regulated process and induces cell death by activating caspases, which are the members of cysteine aspartic acid-specific protease (caspase) family. Caspases involved in apoptosis are classified by their mechanism of action as initiator caspases (caspase-2, -8, -9 and -10) and executioner caspases (caspase-3, -6, and -7). Inhibition of apoptosis results in number of cancers, autoimmune diseases, inflammatory diseases and viral infection. To identify small molecule compounds that induce apoptosis, a homogeneous, luminescent Caspase-Glo 3/7 assay was used. Wild type CHO-K1 cells were used to screen Tox21 libraries for identifying caspase-3/7 activity inducers.
CHO-K1 cells were dispensed at 1,500 per well in 5uL of culture medium into white solid bottom 1536-well plates (Corning Life Sciences, Corning, NY) using a Multidrop Combi (Thermo Scientific, Waltham, MA) dispenser. The assay plates were incubated at 37 C and 5% CO2 for 5hr, and then 23nL of compounds dissolved in DMSO and positive control were transferred using a Pintool station (Wako, San Diego, CA). The assay plates were incubated at 37C and 5% CO2 for 17hr. For caspase-3/7 activity read, 4uL of Caspase-Glo 3/7 reagent (Promega Corporation, Madison, WI) was added to each well of the assay plates using Flying Reagent Dispenser (FRD, Aurora Discovery, San Diego, CA) and incubated the assay plates at room temperature for 30min. The luminescence signal was quantified using a ViewLux plate reader (Perkin Elmer, Shelton, CT).
Potency is read from the fitted curve at half-maximal effect.

| SMILES | Potency |
| --- | --- |
| C[C@]12CCC(=O)C[C@@H]1CC[C@@H]1[C@@H]2CC[C@]2(C)[C@@H](O)CC[C@@H]12 | inactive |
| CC(C)N(C(=O)SCC(Cl)=C(Cl)Cl)C(C)C | inactive |
| CCCCCCCCOC(=O)c1ccccc1C(=O)OCCCCCCCC | inactive |
| Cc1cc(C)cc(C)c1 | inactive |
| Oc1cc(Cl)ccc1Oc1ccc(Cl)cc1Cl | 59.1 µM (active) and inactive |
| C=C(C)[C@H]1Cc2c(ccc3c2O[C@@H]2COc4cc(OC)c(OC)cc4[C@@H]2C3=O)O1 | inactive |
| CCCCCCCCCCCOC(=O)c1ccccc1C(=O)OCCCCCCCCCCC | inactive |
| O=P(Oc1ccccc1)(Oc1ccccc1)Oc1ccccc1 | inactive |
| CCC(C)c1ccc(O)cc1 (stereo not given) | inactive |
| O=C(Nc1ccc(Br)cc1)c1cc(Br)cc(Br)c1O | inactive |
| C=CCN(CC=C)C(=O)C(Cl)Cl | inactive |
| Nc1ccncc1 | inactive |
| Oc1cc(Cl)ccc1Cl | inactive |
| Oc1c(Cl)c(Cl)c(Cl)c(Cl)c1Cl | inactive |
| N[C@@H](Cc1ccc(N(CCCl)CCCl)cc1)C(=O)O | inactive |
| N#CCCCl | inactive |
| O=C1C=CC(=O)C=C1 | inactive |
| COc1ccc(C(CN(C)C)C2(O)CCCCC2)cc1 (stereo not given) | inactive |
| Oc1cc(Cl)c(Cl)cc1Cl | inactive |
| CC(C)(C)c1ccccc1O | inactive |

| SMILES | Potency |
| --- | --- |
| CCC(CC)Nc1c([N+](=O)[O-])cc(C)c(C)c1[N+](=O)[O-] | inactive |
| CNC(=O)Oc1cccc2c1OC(C)(C)O2 | inactive |
| C=CC(=O)OCCO | inactive |
| CCOCN(C(=O)CCl)c1c(C)cccc1CC | inactive |
| CCCCC(CC)COC(=O)c1ccc(C(=O)OCC(CC)CCCC)c(C(=O)OCC(CC)CCCC)c1 (stereo not given) | inactive |
| Oc1ccc(-c2ccccc2)cc1 | inactive |
| COP(=S)(OC)Oc1ccc([N+](=O)[O-])cc1 | inactive |
| CCC(C)c1cc([N+](=O)[O-])cc([N+](=O)[O-])c1O (stereo not given) | inactive |
| CCOP(=S)(OCC)O/N=C(\C#N)c1ccccc1 | inactive |
| O=C(O)C(F)(F)C(F)(F)C(F)(F)C(F)(F)C(F)(F)C(F)(F)C(F)(F)F | inactive |
| Brc1ccc(Oc2cc(Br)c(Br)cc2Br)c(Br)c1 | inactive |
| O=[N+]([O-])c1cccc2ccccc12 | inactive |
| Nn1cnnc1 | inactive |
| Nc1ccc(-c2ccccc2)cc1 | inactive |
| C1=Cc2cccc3cccc1c23 | inactive |
| c1cc(OCC2CO2)ccc1Cc1ccc(OCC2CO2)cc1 (stereo not given) | inactive |
| CCC(C)(c1ccc(O)cc1)c1ccc(O)cc1 | inactive |
| CNC(=O)N(C)c1nnc(C(C)(C)C)s1 | inactive |
| N#Cc1cc(Br)c(O)c(Br)c1 | inactive |
| ClC1C(Cl)C(Cl)C(Cl)C(Cl)C1Cl (stereo not given) | inactive |
